Results from the supplement of paper PMC6411743.
± gives the standard deviation of the averaged measurements. About 6,200 targets were measured; listed, in parts, are those with the largest changes and a random draw of the rest.

Compound: Nc1ncnc2c1ncn2[C@@H]1O[C@H](COP(=O)(O)OP(=O)(O)NP(=O)(O)O)[C@@H](O)[C@H]1O [adenylyl imidodiphosphate]
Experiment: NP40-soluble protein abundance relative to vehicle (solubility fold change) (ratio); higher = more soluble protein in presence of AMP-PNP
Method in brief: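 Values are fold changes against the detergent-processed vehicle, based on vsn-normalised intensities. Jurkat crude lysate was treated at eight concentrations from 0.1 to 10 mM (10 min at room temperature, then 3 min at 37 °C), solubilised with 0.8% NP40 and benzonase, ultracentrifuged and analysed by TMT-labelled LC-MS/MS over three independent experiments.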

UniProt Q9Y5U2, sequence (Q9Y5U2 whole entry, one chain of several): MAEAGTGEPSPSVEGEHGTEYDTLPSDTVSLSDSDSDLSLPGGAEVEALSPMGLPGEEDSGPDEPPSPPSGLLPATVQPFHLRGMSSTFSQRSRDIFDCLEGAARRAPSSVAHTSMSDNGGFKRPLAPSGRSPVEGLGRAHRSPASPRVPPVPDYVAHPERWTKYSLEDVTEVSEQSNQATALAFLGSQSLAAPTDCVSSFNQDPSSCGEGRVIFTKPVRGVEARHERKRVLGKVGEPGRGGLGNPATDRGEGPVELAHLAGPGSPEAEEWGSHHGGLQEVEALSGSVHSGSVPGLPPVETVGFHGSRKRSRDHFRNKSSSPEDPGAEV
UniProt Q13227, sequence (Q13227 whole entry, one chain of several): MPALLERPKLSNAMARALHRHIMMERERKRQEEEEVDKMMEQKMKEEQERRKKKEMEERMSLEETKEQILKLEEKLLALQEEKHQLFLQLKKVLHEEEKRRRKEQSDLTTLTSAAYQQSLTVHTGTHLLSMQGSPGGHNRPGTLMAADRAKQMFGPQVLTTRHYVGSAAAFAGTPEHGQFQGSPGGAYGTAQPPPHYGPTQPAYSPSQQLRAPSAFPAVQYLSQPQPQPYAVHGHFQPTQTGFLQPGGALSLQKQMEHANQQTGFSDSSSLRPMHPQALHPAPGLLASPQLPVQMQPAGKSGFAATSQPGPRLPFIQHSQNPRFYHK
UniProt A3KMH1, sequence (A3KMH1 whole entry): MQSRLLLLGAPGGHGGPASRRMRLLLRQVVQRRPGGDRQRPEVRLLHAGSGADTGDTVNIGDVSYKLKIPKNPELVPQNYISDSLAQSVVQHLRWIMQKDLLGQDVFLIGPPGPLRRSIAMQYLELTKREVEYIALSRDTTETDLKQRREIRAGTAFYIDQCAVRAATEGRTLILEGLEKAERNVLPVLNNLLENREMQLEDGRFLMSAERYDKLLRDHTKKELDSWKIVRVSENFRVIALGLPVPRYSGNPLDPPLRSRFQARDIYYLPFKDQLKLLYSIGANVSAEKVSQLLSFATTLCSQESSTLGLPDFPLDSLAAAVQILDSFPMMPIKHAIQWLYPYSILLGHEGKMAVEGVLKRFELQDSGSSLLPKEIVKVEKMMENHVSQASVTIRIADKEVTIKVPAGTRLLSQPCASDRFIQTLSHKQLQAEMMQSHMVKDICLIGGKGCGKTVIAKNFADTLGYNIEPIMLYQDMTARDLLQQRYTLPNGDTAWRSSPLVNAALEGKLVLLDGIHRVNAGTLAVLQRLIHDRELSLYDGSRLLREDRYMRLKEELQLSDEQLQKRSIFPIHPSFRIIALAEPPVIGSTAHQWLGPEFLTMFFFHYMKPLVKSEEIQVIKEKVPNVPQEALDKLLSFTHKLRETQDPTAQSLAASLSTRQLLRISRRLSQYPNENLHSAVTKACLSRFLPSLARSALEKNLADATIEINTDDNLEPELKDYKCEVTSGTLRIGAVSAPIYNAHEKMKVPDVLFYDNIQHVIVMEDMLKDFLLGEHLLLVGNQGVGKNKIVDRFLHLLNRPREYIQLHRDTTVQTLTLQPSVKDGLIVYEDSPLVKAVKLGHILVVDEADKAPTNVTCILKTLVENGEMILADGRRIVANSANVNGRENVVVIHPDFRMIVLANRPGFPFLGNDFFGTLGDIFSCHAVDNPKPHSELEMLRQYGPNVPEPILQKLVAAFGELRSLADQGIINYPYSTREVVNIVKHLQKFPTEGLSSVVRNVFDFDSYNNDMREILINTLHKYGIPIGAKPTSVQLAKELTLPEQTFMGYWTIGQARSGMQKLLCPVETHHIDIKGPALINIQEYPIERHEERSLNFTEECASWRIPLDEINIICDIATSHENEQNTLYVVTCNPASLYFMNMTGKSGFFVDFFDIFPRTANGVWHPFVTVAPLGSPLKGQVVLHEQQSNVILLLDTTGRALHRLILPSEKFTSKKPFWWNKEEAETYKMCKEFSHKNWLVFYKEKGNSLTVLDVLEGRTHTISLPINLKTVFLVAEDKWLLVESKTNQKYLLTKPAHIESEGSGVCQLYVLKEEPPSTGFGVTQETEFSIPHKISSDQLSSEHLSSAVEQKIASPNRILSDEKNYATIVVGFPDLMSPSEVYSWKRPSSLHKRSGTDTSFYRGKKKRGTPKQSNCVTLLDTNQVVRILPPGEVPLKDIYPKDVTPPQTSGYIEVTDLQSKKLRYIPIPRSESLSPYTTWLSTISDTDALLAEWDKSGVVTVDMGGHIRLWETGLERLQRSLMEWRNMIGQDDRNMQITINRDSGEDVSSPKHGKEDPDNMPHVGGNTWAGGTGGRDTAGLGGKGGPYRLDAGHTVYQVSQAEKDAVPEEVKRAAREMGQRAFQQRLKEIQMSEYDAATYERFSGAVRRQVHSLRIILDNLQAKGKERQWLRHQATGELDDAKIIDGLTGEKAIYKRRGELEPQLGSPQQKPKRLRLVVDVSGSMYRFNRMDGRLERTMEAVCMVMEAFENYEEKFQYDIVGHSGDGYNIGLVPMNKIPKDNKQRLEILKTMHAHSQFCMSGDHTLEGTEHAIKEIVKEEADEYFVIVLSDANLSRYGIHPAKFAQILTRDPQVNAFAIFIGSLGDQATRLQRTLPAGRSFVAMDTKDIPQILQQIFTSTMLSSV
UniProt P62191, sequence (P62191 whole entry, one chain of several): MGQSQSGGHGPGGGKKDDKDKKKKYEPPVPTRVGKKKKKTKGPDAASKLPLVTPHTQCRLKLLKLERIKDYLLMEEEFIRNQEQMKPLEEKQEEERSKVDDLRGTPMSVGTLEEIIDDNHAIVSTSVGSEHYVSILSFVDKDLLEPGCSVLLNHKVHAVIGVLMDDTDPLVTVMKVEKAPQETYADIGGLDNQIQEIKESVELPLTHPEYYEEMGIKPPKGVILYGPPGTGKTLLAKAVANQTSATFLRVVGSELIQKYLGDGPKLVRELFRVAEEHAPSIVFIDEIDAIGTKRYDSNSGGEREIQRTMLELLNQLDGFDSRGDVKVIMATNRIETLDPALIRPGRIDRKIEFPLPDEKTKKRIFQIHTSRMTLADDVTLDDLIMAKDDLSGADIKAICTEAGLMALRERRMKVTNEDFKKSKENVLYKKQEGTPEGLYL
UniProt Q13620, sequence (Q13620 whole entry, one chain of several): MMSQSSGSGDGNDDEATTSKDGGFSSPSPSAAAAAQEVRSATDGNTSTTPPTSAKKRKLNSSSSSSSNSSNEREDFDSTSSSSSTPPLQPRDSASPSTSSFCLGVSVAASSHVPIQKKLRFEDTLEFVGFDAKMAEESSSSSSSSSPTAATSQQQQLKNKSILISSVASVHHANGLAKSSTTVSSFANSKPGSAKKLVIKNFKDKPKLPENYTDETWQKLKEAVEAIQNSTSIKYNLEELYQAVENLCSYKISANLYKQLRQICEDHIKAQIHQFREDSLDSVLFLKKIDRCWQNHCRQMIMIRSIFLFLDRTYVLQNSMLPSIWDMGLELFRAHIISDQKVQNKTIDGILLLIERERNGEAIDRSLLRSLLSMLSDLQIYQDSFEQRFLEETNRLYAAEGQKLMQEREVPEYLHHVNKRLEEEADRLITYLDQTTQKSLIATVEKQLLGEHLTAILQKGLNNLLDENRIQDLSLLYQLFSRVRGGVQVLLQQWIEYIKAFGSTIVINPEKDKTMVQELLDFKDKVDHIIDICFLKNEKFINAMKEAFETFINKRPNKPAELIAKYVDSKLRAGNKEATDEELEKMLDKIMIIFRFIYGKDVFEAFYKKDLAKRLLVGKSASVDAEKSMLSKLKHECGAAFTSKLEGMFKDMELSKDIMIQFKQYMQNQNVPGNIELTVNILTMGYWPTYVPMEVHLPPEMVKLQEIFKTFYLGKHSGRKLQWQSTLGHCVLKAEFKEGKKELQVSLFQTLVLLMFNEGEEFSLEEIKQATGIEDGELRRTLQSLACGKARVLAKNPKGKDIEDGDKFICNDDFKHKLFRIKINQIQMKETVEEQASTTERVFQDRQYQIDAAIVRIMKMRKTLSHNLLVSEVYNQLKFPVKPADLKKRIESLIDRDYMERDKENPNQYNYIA
UniProt Q96K21, sequence (Q96K21 whole entry, one chain of several): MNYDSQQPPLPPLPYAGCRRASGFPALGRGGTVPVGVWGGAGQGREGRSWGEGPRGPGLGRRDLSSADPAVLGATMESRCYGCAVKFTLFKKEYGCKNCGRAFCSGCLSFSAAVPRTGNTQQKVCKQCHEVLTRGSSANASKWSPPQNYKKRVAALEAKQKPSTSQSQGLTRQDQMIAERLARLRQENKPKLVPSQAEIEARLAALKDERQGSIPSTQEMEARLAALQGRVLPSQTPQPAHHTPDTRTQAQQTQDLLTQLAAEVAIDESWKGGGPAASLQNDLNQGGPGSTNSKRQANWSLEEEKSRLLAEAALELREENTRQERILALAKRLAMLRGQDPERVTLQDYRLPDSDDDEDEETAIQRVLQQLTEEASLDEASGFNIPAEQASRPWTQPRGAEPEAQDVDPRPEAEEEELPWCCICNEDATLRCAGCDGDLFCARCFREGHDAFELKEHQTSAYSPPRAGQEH
UniProt O43765, sequence (O43765 whole entry): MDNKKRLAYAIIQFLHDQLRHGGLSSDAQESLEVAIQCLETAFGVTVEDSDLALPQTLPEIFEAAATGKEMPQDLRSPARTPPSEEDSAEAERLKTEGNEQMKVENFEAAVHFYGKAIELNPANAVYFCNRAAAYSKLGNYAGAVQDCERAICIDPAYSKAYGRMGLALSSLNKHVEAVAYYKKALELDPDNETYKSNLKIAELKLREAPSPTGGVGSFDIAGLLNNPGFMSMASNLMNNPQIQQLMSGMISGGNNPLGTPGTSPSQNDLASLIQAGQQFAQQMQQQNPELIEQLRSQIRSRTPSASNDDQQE
UniProt Q96C01, sequence (Q96C01 whole entry, one chain of several): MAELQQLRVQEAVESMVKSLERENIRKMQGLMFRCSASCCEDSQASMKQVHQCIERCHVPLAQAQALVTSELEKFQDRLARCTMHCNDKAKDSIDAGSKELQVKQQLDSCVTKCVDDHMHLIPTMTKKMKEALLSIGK
UniProt O43716, sequence (O43716 whole entry, looked up, other chains not shown): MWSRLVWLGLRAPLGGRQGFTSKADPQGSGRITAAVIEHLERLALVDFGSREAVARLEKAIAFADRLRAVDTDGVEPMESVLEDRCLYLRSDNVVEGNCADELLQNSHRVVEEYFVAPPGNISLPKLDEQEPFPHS

Target	NP40-soluble protein abundance (concentration: 1mM)	NP40-soluble protein abundance (concentration: 2mM)	NP40-soluble protein abundance (concentration: 4mM)	NP40-soluble protein abundance (concentration: 6mM)	NP40-soluble protein abundance (concentration: 8mM)	NP40-soluble protein abundance (concentration: 10mM)
H0YIV9|O43716 (UniProt O43716+H0YIV9)	0.973 ± 0.038	1.02 ± 0.038	1.01 ± 0.03	0.988 ± 0.012	0.977 ± 0.015	0.962 ± 0.013
A0A0A6YYH1|H0YLI7|P59780|Q7Z6K5-2 (UniProt Q7Z6K5+P59780+H0YLI7)	1 ± 0.04	1.01 ± 0.011	0.9742 ± 0.0072	0.974 ± 0.028	0.965 ± 0.032	0.968 ± 0.017
K7ER90|O75821|K7EL60 (UniProt O75821)	1.02 ± 0.075	1.1 ± 0.077	1.11 ± 0.095	1.24 ± 0.045	1.27 ± 0.074	1.42 ± 0.14
H7BXF5|Q9H0E3-3 (UniProt Q9H0E3)	1.05 ± 0.041	1.09 ± 0.035	1.02 ± 0.03	1.03 ± 0.039	0.993 ± 0.016	1.05 ± 0.057
I3VM54|Q9Y2K7 (UniProt Q9Y2K7)	1.02 ± 0.016	1.08 ± 0.045	1.17 ± 0.037	1.26 ± 0.12	1.31 ± 0.11	1.43 ± 0.17
F8VX10|F8VXI8|Q9H9L4 (UniProt Q9H9L4)	1.01 ± 0.014	1.06 ± 0.033	1.05 ± 0.033	1.02 ± 0.066	1.031 ± 0.0027	1.04 ± 0.044
F8W922|Q9H7P6|Q9H7P6-2 (UniProt Q9H7P6)	1.01 ± 0.013	0.98 ± 0.022	0.989 ± 0.02	1.02 ± 0.032	1.02 ± 0.016	1.02 ± 0.013
I3L4X7|Q13227|Q13227-2 (UniProt Q13227)	0.982 ± 0.029	1.03 ± 0.059	1.02 ± 0.064	1.08 ± 0.067	1.05 ± 0.019	1.1 ± 0.019
K4DI93|Q13620-1 (UniProt Q13620)	0.991 ± 0.011	0.936 ± 0.05	0.9972 ± 0.0076	0.992 ± 0.028	1 ± 0.017	0.995 ± 0.024
F8VXC8|Q8TAQ2|Q8TAQ2-2|Q8TAQ2-3 (UniProt Q8TAQ2)	1.03 ± 0.034	1.07 ± 0.04	1.04 ± 0.047	1.04 ± 0.1	1.04 ± 0.064	1.09 ± 0.1
E7EQY1|Q96C01 (UniProt Q96C01)	1.01 ± 0.036	1.11 ± 0.07	0.988 ± 0.082	0.991 ± 0.062	0.958 ± 0.062	0.968 ± 0.11
HMGN4 (UniProt O00479)	1.024 ± 0.01	1.01 ± 0.047	1.04 ± 0.056	1.1 ± 0.07	1.08 ± 0.075	1.22 ± 0.076
UniProt A3KMH1|A3KMH1-3	0.93 ± 0.024	0.858 ± 0.098	0.933 ± 0.025	0.874 ± 0.035	0.879 ± 0.017	0.8557 ± 0.0057
C9JJV1|Q9Y5U2|Q9Y5U2-2|A6NCC9|C9JHT9|E9PME3 (UniProt Q9Y5U2)	1.01 ± 0.013	1.04 ± 0.076	1.01 ± 0.01	0.968 ± 0.047	0.951 ± 0.048	0.968 ± 0.068
UniProt O60504-2|O60504	1.03 ± 0.013	0.999 ± 0.018	1.04 ± 0.018	1.03 ± 0.029	1.02 ± 0.029	1.02 ± 0.025
F8VU39|J3KPG5|Q9UIF9|Q9UIF9-2|Q9UIF9-3 (UniProt Q9UIF9)	1 ± 0.015	0.9926 ± 0.0061	1.023 ± 0.0073	1.02 ± 0.039	1.01 ± 0.014	1.03 ± 0.037
E9PB61|Q86V81 (UniProt Q86V81)	0.969 ± 0.032	1.08 ± 0.042	1.09 ± 0.027	1.27 ± 0.081	1.41 ± 0.14	1.6 ± 0.28
E7ESS3|K7EKW3|Q71RG4|Q71RG4-2 (UniProt Q71RG4)	1.01 ± 0.037	1.03 ± 0.045	1 ± 0.039	0.996 ± 0.012	1.01 ± 0.037	1 ± 0.032
C9J2U0|I3L413|P24864|P24864-2|P24864-3 (UniProt P24864)	0.913 ± 0.0092	0.822 ± 0.076	0.935 ± 0.011	0.936 ± 0.032	0.9933 ± 0.0062	0.953 ± 0.07
C9J0Q5|C9JE98|C9JFD3|Q9Y618|Q9Y618-3|Q9Y618-4|Q9Y618-5 (UniProt Q9Y618)	1.03 ± 0.0079	1.05 ± 0.04	1.03 ± 0.035	0.969 ± 0.057	0.951 ± 0.02	1.01 ± 0.052
G3V4X1|P62191|P62191-2 (UniProt P62191)	0.942 ± 0.045	0.906 ± 0.049	0.888 ± 0.079	0.896 ± 0.1	0.882 ± 0.1	0.89 ± 0.12
UniProt O14523|O14523-2	0.973 ± 0.015	0.988 ± 0.013	0.985 ± 0.037	0.968 ± 0.027	0.97 ± 0.047	1.01 ± 0.06
K7EK07|P84243 (UniProt P84243+K7EK07)	0.97 ± 0.11	1.01 ± 0.094	1.01 ± 0.084	1.08 ± 0.13	1.09 ± 0.15	1.16 ± 0.1
CHMP2A (UniProt O43633)	0.949 ± 0.013	1.02 ± 0.094	0.936 ± 0.021	0.966 ± 0.043	0.971 ± 0.031	0.915 ± 0.078
H3BRF9|Q96K21|Q96K21-3 (UniProt Q96K21)	0.998 ± 0.015	1.03 ± 0.05	1.02 ± 0.049	0.979 ± 0.02	0.959 ± 0.028	0.997 ± 0.044
F8VUY8|Q96QD8 (UniProt Q96QD8)	1 ± 0.015	1.07 ± 0.091	1 ± 0.022	0.967 ± 0.022	0.988 ± 0.014	0.989 ± 0.02
SGTA (UniProt O43765)	1.03 ± 0.052	1.15 ± 0.079	0.99 ± 0.03	1.01 ± 0.037	0.943 ± 0.054	1.02 ± 0.085
RNF113A (UniProt O15541)	1.02 ± 0.038	1.04 ± 0.089	0.999 ± 0.029	0.979 ± 0.017	0.935 ± 0.012	0.973 ± 0.035
C9JEJ2|H7BZN1|P49585|C9J050 (UniProt P49585)	1.01 ± 0.028	1.02 ± 0.022	1.02 ± 0.015	0.993 ± 0.027	1 ± 0.02	0.996 ± 0.01
CAND2 (UniProt O75155)	0.973 ± 0.018	0.942 ± 0.027	0.986 ± 0.045	1 ± 0.066	1.01 ± 0.031	1.02 ± 0.023
